Source: PubChem BioAssay (National Center for Advancing Translational Sciences (NCATS))
In the library only some 19% were active in any assay of this set; here they are far more common.
KB-V1 cytotox = qHTS assay for MDR1-selective chemotherapeutics: Primary screen using the drug-selected MDR subline cells KB-V1; hit rate 3.4% among 400,000; Potency, µM (titrated, usually from 46.1 µM), actives largely listed as cytotoxic; KB-V1 MDR cells viability, CellTiter-Glo, 72 h; note: nearly all actives have a fitted effect of over 60% in size
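Luminescent ATP read-out (CellTiter-Glo, 10 min) measures survival of drug-selected KB-V1 MDR cells after 72 h, 37 degrees C compound exposure. Medium: phenol-red-free DMEM, 10% FBS. Values from fitted concentration-response curves.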
TDP1 cell noCPT = qHTS for Inhibitors of human tyrosyl-DNA phosphodiesterase 1 (TDP1): qHTS in cells in absence of CPT. Potency, µM (highest dose often 46.2 µM), most hits filed as inhibitors. DT40 Tdp1-/- hTDP1 cells, no CPT, ATP luminescence, 48 h. hit rate 15% among 420,000. AID 686978, 2013; note: nearly all actives have a fitted effect of over 55% in size
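Readout: luminescence from CellTiter-Glo after 30 min in the dark at RT. Cells: DT40 Tdp1-/- with stable hTDP1, 400/well. Exposure: compounds alone, ≥48 hr, 37 °C.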
HT1080 IDH1KD tx = qHTS for induction of synthetic lethality in tumor cells producing 2HG: qHTS for the HT-1080-IDH1KD cell line. HT-1080 IDH1 knockdown viability, ATP luminescence, 48 h. AID 686971, 2013. Potency, µM (doses to about 46.1 µM), hits mostly cytotoxic. hit rate 2% among 360,000
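Cytotoxicity counter-line: IDH1KD HT-1080, 48 h, CellTiter-Glo. Curves classed by r2, magnitude and activity.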
HT1080-NT tox = qHTS for induction of synthetic lethality in tumor cells producing 2HG: qHTS for the HT-1080-NT fibrosarcoma cell line | hit rate 1.6% among 360,000 | HT-1080-NT fibrosarcoma viability, CellTiter-Glo ATP luminescence, 48 h | Potency, µM (highest dose often 46.1 µM), usual class: cytotoxic;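 note: NT is the 2HG producing partner of a matched IDH1 knockdown line; nearly all actives have a fitted effect of over 55% in size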
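Toxicity toward the 2HG-producing NT line was scored as %Activity, normalised to DMSO and no-cell wells, from CellTiter-Glo luminescence after 48 hours' treatment.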
DT40 TDP1 CPT = qHTS for Inhibitors of human tyrosyl-DNA phosphodiesterase 1 (TDP1): qHTS in cells in presence of CPT; chicken DT40 Tdp1-/-;hTDP1 cells + 20 nM CPT, ATP luminescence, 48 h; Potency, µM (series often up to 46.2 µM), hits mostly inhibitors; hit rate 12% among 420,000; AID 686979, 2013; note: nearly all actives have a fitted effect of over 55% in size
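Chicken DT40 Tdp1-/- cells complemented with human TDP1, 400 cells/well, exposed to compounds plus 20 nM camptothecin for at least 48 h at 37 C; viability read as ATP content by CellTiter-Glo luminescence.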
KB-3-1 cytotox = qHTS assay for MDR1-selective chemotherapeutics: Primary screen using the parental adenocarcinoma cell KB-3-1; Potency, µM (top dose mostly 46.1 µM), most hits filed as cytotoxic; AID 1347075, 2019; hit rate 1.4% among 400,000; KB-3-1 viability, CellTiter-Glo ATP luminescence, 72 h; note: nearly all actives have a fitted effect of over 60% in size
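Cells are dispensed, compounds pinned in, plates held at 37 °C for 72 h, then CellTiter-Glo is added and luminescence read after 10 minutes. Cell line: parental KB-3-1 in phenol-red-free DMEM, 10% FBS.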
A number is an active result; . = inactive; ? = inconclusive; / = not tested or not shown; [ ] = another dose, or the depositor's remark. Calls come from the whole dose curve; as a rule, active = well fitted curve in the direction sought with a large enough effect; inconclusive = small, poorly fitted or top-dose-only effect, or another doubt; inactive = no such curve, though single readings can be large; an effect the other way counts as inactive or inconclusive.

SMILES | KB-V1 cytotox | TDP1 cell noCPT | HT1080 IDH1KD tx | HT1080-NT tox | DT40 TDP1 CPT | KB-3-1 cytotox
COc1ccccc1CNC(=O)c1ccc(Nc2nc3ccccc3n3nnnc23)cc1 | . | ? | / | / | ? | .
Fc1ccc(-c2csc3ncnc(Nc4ccc(N5CCOCC5)cc4)c23)cc1 | . | 23µM | ? | ? | 15µM | .
COc1ccc(/C=c2\s/c(=C/C(=O)c3ccc(C)cc3)[nH]c2=O)c(OC)c1 | . | ? | . | . | . | .
CCC(C(=O)Nc1ccc(C(C)=O)cc1)n1c(C)c2cnn(-c3ccccc3)c(=O)c2c1C (stereo unspecified) | . | ? | / | / | 23.1µM | .
COc1ccc(OC)c(NC(=O)C23CC4CC(C2)CC(n2cnc(Br)n2)(C4)C3)c1 | . | 10µM | . | . | 11µM | .
Cc1nc2c(-c3ccc(F)cc3)c(C)nn2c(C)c1CCC(=O)NCc1cccc(Cl)c1 | . | ? | / | / | ? | ?
C[C@H](CO)N1C[C@H](C)[C@H](CN(C)Cc2ccncc2)Oc2cc(-c3ccccc3F)ccc2S1(=O)=O | ? | 23.1µM | . | . | 14.6µM | .
O=C(C[n+]1cccc2ccccc21)c1ccc(NC(=O)c2ccccc2)cc1 | . | 6.51µM | . | . | 8.2µM | .
O=C1CCN(S(=O)(=O)c2ccccc2)C2CCCCC12 (stereo unspecified) | ? | ? | . | . | . | .
Clc1ccc(CNc2ncnc3nc[nH]c23)cc1 | . | ? | / | / | ? | .
COc1ccc(-c2n[nH]c(=S)n2-c2ccc(C)cc2)cc1OC | . | . | . | . | . | .
Nc1[nH]c(C(=O)c2ccccc2)c(-c2ccccc2C(F)(F)F)c1C(=O)NCCc1cccs1 | . | . | . | . | . | .
COc1ccc(C2CC(C(F)(F)F)n3nc(C(=O)Nc4ccc5c(c4)OCO5)cc3N2)cc1 (stereo unspecified) | . | ? | . | . | ? | .
O=C(O)CCN1C(=O)/C(=C2\C(=O)N(Cc3ccc(F)cc3)c3ccccc32)SC1=S | . | 14.6µM | . | . | 16.4µM | .
O=S(=O)(NCC(c1ccco1)N1CCN(c2ccccc2F)CC1)c1ccc(F)cc1 (stereo unspecified) | . | ? | . | . | ? | .
Cc1ccc(C2CC2c2n[nH]c(=S)n2-c2ccc(Cl)cc2)cc1 (stereo unspecified) | 16µM | ? | ? | . | ? | ?
O=C1NC[C@@H](CCCCN2CCN(Cc3ccccc3)C(=O)C2=O)N(CCC2CCCCC2)C1=O | ? | . | . | . | . | .
CCOc1ccc(NC(=O)CC2C(=O)N(c3ccc(F)cc3)C(=O)N2Cc2ccc(OC)c(OC)c2)cc1 (stereo unspecified) | . | ? | / | / | . | .
O=C(NCc1ccc2c(c1)OCO2)c1ccc(CS(=O)(=O)c2ccc(Br)cc2)o1 | . | ? | . | . | ? | .
COc1ccc(NC(=O)[C@@H]2CCCN2S(=O)(=O)c2ccc(Cl)cc2)cc1 | . | ? | . | . | ? | .
Cc1cccc(CC2C(=O)Nc3ccccc32)c1 (stereo unspecified) | / | 21µM | / | / | ? | /
CC(C)N(CC(N)=O)c1ccc(S(=O)(=O)N2CCCC2)cn1 | . | . | . | .[9.24 µM] | . | .
Cc1c(CCOC(=O)c2ccccc2)sc[n+]1CC(=O)c1ccc(Br)cc1 | 7.31µM | ? | ? | ? | ? | ?
c1ccc(-c2nc(N3CCN(c4ccccc4)CC3)nc(-n3ccnc3)n2)cc1 | 23µM | 16µM | ? | 11µM | ? | ?
CC(C)=CC(=O)Nc1ccccc1C(N)=O | . | . | . | . | . | .
SMILES | KB-V1 cytotox | TDP1 cell noCPT | HT1080 IDH1KD tx | HT1080-NT tox | DT40 TDP1 CPT | KB-3-1 cytotox
COc1ccc(CCNC(=O)Cn2c(-c3ccc(F)cc3)cc(C(C)=O)c2C)cc1OC | . | 20.6µM | / | / | 25.9µM | .
CCSc1ncc(Cl)c(C(=O)Nc2ccc(S(N)(=O)=O)cc2)n1 | . | ? | . | . | . | .
c1cncc(CNc2ncncc2-c2ccoc2)c1 | / | . | / | / | ? | /
O=C(Cc1ccc(Br)cc1)Nc1cccc(Cl)c1 | . | ? | . | . | ? | .
Cc1cc(C)c(C#N)c(SCC(=O)Nc2nonc2N)n1 | ? | ? | . | . | . | .
CC(=O)N1CCc2cc(S(=O)(=O)NC(Cc3ccccc3)C(=O)NCc3ccccc3Cl)ccc21 (stereo unspecified) | . | . | / | / | . | .
Cc1cc(C(=O)N/N=C/c2ccc[nH]2)no1 | . | 18.4µM | . | . | ? | .
O=C(c1ccc2c(c1)N(Cc1ccc(Cl)cc1)C(=O)c1ccccc1S2(=O)=O)N1CCC(Cc2ccccc2)CC1 | . | 18.4µM | / | / | 10.3µM | .
Cc1cc(C(=O)CSc2nc(N)cc(=O)[nH]2)c(C)n1CC1CCCO1 (stereo unspecified) | ? | 18.4µM | . | . | 16.4µM | ?
Cc1[nH]c2ccccc2c1C1(O)C(=O)N(Cc2ccc(Cl)cc2)c2ccccc21 (stereo unspecified) | / | 5.2µM | / | / | 5.8µM | /
COc1ccc(-c2csc(NC(=O)c3cc(=O)c4ccccc4o3)n2)cc1OC | ? | 5.8µM | . | . | ? | .
COc1ccc2c(c1)C(=O)O[C@@H](c1ccccc1)C[C@@H](O)C(=O)CC2 | . | ? | . | . | . | .
C=CCn1c(Cc2cccs2)nnc1SCC(=O)Nc1ccc(C(=O)OCC)cc1 | . | . | . | . | . | .
CC(C)=N/N=C1/NC(=O)C(c2ccccc2)S1 (stereo unspecified) | . | 16.4µM | . | . | ? | .
CN(Cc1cccc2ncccc12)C(=O)c1cnn(-c2ncc3c(n2)-c2ccccc2CC3)c1C1CC1 | / | 16µM | / | / | ? | /
Cn1c(COc2ccccc2)nnc1SCC(=O)Nc1nnc(C2CC2)s1 | ? | ? | . | . | . | .
CCOC(=O)Cn1nc(/C=C/c2ccccc2)ccc1=O | ? | . | . | . | . | .
CSc1ccc(CN(C)CC(=O)Nc2ccccc2Br)cc1 | . | ? | . | . | 23.1µM | .
COc1ccc(C(=O)Nc2ccc3c(c2)N(C2CCCC2)C(=O)c2ccccc2S3)cc1OC | . | 5.2µM | / | / | 10µM | .
O=C(NC(=S)Nc1ccc(CN2CCOCC2)cc1)c1ccc(-c2cccc(Cl)c2)o1 | ? | 7.31µM | ? | ? | 16.4µM | .
